Structures can show the parent of a compound that is named as a salt.
System: Saccharomyces cerevisiae BY4741 SeMeCo community
Experiment: z-score of subpopulation abundance vs DMSO median, subpopulation auxotrophic for HL; higher = larger share of this subpopulation than in DMSO controls
Conditions: 10 µM; 24 h; SM minimal medium; subpopulation (auxotrophy): HL
Protocol: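 Fluorescent four-plasmid SeMeCo (self-establishing metabolically cooperating S. cerevisiae BY4741 community; plasmids pH-mRuby2, pL-mWasabi, pU-eCFP, pM-TagRFP657) was grown 24 h in minimal SM medium with each Selleck FDA-approved drug at 10 µM in 384-well plates. Cells were fixed and imaged by high-content confocal microscopy. For each auxotrophic subpopulation (and the prototroph), a z-score gives the deviation from the DMSO vehicle-control population median.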

Row | Structure (SMILES) | z-score of subpopulation abundance
1 | COc1ncnc(NS(=O)(=O)c2ccc(N)cc2)c1OC [Sulfadoxine] | 0.34
2 | C[C@@H](O)[C@H]1C(=O)N2C(C(=O)O)=C([C@H]3CCCO3)S[C@H]12 [Faropenem Sodium] | 0
3 | Nc1nc2c(ncn2COCCO)c(=O)[nH]1 [Aciclovir] | -0.76
4 | NC(=O)c1cnccn1 [Pyrazinamide] | -0.42
5 | CN1CCC(=C2c3ccccc3C=Cc3ccccc32)CC1 [Cyproheptadine hydrochloride] | -0.02
6 | CO[C@@]1(NC(=O)CSC[C@@H](N)C(=O)O)C(=O)N2C(C(=O)O)=C(CSc3nnnn3C)CS[C@@H]21 [Cefminox Sodium] | 1.62
7 | C=C1CCN([C@H](C)[C@](O)(Cn2cncn2)c2ccc(F)cc2F)CC1 [Efinaconazole] | 11.6
8 | Cc1cc(-c2ccc(/N=N/c3ccc4c(S(=O)(=O)O)cc(S(=O)(=O)O)c(N)c4c3O)c(C)c2)ccc1/N=N/c1ccc2c(S(=O)(=O)O)cc(S(=O)(=O)O)c(N)c2c1O [Evans Blue] | 8.09
9 | CCN(CC)CCOC(=O)c1ccc(N)cc1Cl [Chloroprocaine HCl] | -0.09
10 | C=C[C@]1(C)C[C@@H](OC(=O)CSC(C)(C)CNC(=O)[C@H](N)C(C)C)[C@]2(C)[C@H](C)CC[C@]3(CCC(=O)[C@H]32)[C@@H](C)[C@@H]1O [Valnemulin HCl] | 0.85
11 | CCC(C)(C)C(=O)O[C@H]1C[C@@H](C)C=C2C=C[C@H](C)[C@H](CC[C@@H]3C[C@@H](O)CC(=O)O3)[C@H]21 [Simvastatin] | 1.65
12 | C[C@]12CC[C@@H]3c4ccc(O)cc4C[C@@H](CCCCCCCCC[S+]([O-])CCCC(F)(F)C(F)(F)F)[C@H]3[C@@H]1CC[C@@H]2O (stereo not given in full) [Fulvestrant] | 0.87
13 | COc1cc2c(cc1OC)C(=O)C(CC1CCN(Cc3ccccc3)CC1)C2 (stereo not given) [Donepezil] | 0.47
14 | C#C[C@]1(OC(C)=O)CC[C@H]2[C@@H]3CCC4=C[C@@H](OC(C)=O)CC[C@@H]4[C@H]3CC[C@@]21C [Ethynodiol diacetate] | 0.67
15 | O=C1OCCN1/N=C/c1ccc([N+](=O)[O-])o1 [Furazolidone] | 2.14
16 | Cc1ncc([N+](=O)[O-])n1CC(C)O (stereo not given) [Secnidazole] | -0.51
17 | CCN(CC)C(=O)[C@@]1(c2ccccc2)C[C@H]1CN [Levomilnacipran Hydrochloride] | -0.6
18 | O=C1CN2Cc3c(ccc(Cl)c3Cl)N=C2N1 [Anagrelide HCl] | 0.5
19 | Cc1cccc(C)c1NC(=O)C1CCCCN1C (stereo not given) [Mepivacaine] | -0.24
20 | CCCN[C@H]1CCc2nc(N)sc2C1 [Pramipexole] | 0.63

Row | Structure (SMILES) | z-score of subpopulation abundance
21 | CC(=O)[C@H]1CC[C@H]2[C@@H]3CCC4=CC(=O)CC[C@]4(C)[C@H]3CC[C@]12C [Progesterone] | -0.85
22 | C#CCN[C@@H]1CCc2ccccc21 [Rasagiline Mesylate] | 0.37
23 | COc1ccc2[nH]c([S+]([O-])Cc3ncc(C)c(OC)c3C)nc2c1 (stereo not given) [Omeprazole Sodium] | 0.77
24 | CCN1CCN(C(=O)N[C@@H](C(=O)N[C@@H]2C(=O)N3[C@@H]2SC(C)(C)[C@@H]3C(=O)O)c2ccccc2)C(=O)C1=O [Piperacillin Sodium] | 0.54
25 | C=CCN1CCCC1CNC(=O)c1cc2nn[nH]c2cc1OC (stereo not given) [Alizapride HCl] | -0.36
26 | Clc1ccccc1C(c1ccccc1)(c1ccccc1)n1ccnc1 [Clotrimazole] | 3.58
27 | O=c1ccn(C2CC(O)C(CO)O2)c(=O)[nH]1 (stereo not given) [2-deoxyuridine] | 1.21
28 | COC(=O)C1=C(C#N)NC(C)=C(C(=O)OC(C)C)C1c1cccc([N+](=O)[O-])c1 (stereo not given) [Nilvadipine] | -0.05
29 | Clc1ccc(CSC(Cn2ccnc2)c2ccc(Cl)cc2Cl)cc1 (stereo not given) [Sulconazole Nitrate] | 11
30 | Cc1onc(-c2c(F)cccc2Cl)c1C(=O)N[C@@H]1C(=O)N2[C@@H]1SC(C)(C)[C@@H]2C(=O)O [Flucloxacillin sodium] | -0.43
31 | Nc1ccc(S(=O)(=O)c2ccc(N)cc2)cc1 [Dapson] | 0.32
32 | O=C(NCCO[N+](=O)[O-])c1cccnc1 [Nicorandil] | -0.84
33 | CN(C)[C@@H]1C(=O)C(C(N)=O)=C(O)[C@@]2(O)C(=O)C3=C(O)c4c(O)ccc(Cl)c4[C@@H](O)[C@H]3C[C@@H]12 [Demeclocycline HCl] | 0.01
34 | CCOC(=O)c1ccc(O)cc1 [Ethylparaben] | -0.54
35 | CCn1cc(C(=O)O)c(=O)c2cnc(N3CCNCC3)nc21 [Pipemidic acid] | 0.01
36 | O=C(O)Cc1ccccc1Nc1c(Cl)cccc1Cl [Diclofenac acid] | -0.51
37 | NCCNc1ccc(NCCN)c2c1C(=O)c1ccncc1C2=O [Pixantrone Maleate] | 9.63
38 | N#Cc1ccc(Oc2ccc3c(c2)COB3O)cc1 [Crisaborole (AN2728)] | 5.69
39 | COCC1=C(C(=O)OC(C)OC(=O)OC(C)C)N2C(=O)[C@@H](NC(=O)/C(=N\OC)c3csc(N)n3)[C@H]2SC1 (stereo not given in full) [Cefpodoxime proxetil] | -0.24
40 | CC[N+](CC)(CC)CC [Tetraethylammonium bromide] | -0.73

Source: the supplement of paper PMC8975748
